# Source: PubChem BioAssay AID686970 (National Center for Advancing Translational Sciences (NCATS), 2013)
# Among all 360,000 compounds or so, about 6,000 (1.7%) were called active. Not shown: some 8% with an inconclusive outcome. Calls come from the whole dose curve; as a rule, active = well fitted cell-killing curve with a large enough effect; inconclusive = small, poorly fitted or top-dose-only effect, or effect the other way; inactive = flat fitted curve, though single readings scatter. The entries come from a sample that favours actives as a whole.
# Test: qHTS for induction of synthetic lethality in tumor cells producing 2HG: qHTS for the HT-1080-NT fibrosarcoma cell line;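 note: NT is the 2HG producing partner of a matched IDH1 knockdown line; nearly all actives have a fitted effect of over 55% in size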;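 for activity, negative = less viability: 0% = DMSO-treated cells and -100% = media-only wells without cells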
# Conditions: HT-1080-NT fibrosarcoma viability, CellTiter-Glo ATP luminescence, 48 h; series mostly up to 46.1 µM; activity, negative = less viability: at the top concentration
# Outline: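 Viability of the 2HG-overproducing fibrosarcoma line after 48 hours of compound exposure at 37 degrees C was determined by luminescence with CellTiter-Glo, and concentration-effect curves were then fitted and categorized.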
# Potency is the fitted concentration of half-maximal effect.
SMILES,"activity, negative = less viability",Potency
O=C(NNS(=O)(=O)c1ccc(F)cc1)c1ccc([N+](=O)[O-])cc1Cl,2.11% (inactive),
N#Cc1ccc(-c2nc3c(Cl)cc(C(F)(F)F)cn3c2Cc2ccccc2C(F)(F)F)cc1,13.4% (inactive),
NC(=O)CSc1nnc(NC(=O)c2ccc(Br)o2)s1,8.26% (inactive),
CC1(C(=O)O)CCN1C(=O)/C=C/c1ccccc1 (stereo not drawn),22% (inactive),
CCCCNC(=O)c1nc(C2CCN(S(=O)(=O)c3ccc(F)c(F)c3)CC2)oc1-c1cccc(C(F)(F)F)c1,20.6% (inactive),
COc1ccc(Nc2cc(=O)oc3ccccc23)cc1,,7.31 µM (active)
O=C(NN=Cc1ccccc1)c1ccccc1,25.1% (inactive),
Cc1cccc(NC(=O)CSc2nc3[nH]ncc3c(=O)[nH]2)c1,2.75% (inactive),
CCN(CC)C(=O)C1=C(C)N(Cc2ccc(OC)cc2)C(=O)C(CC(=O)NCCCCc2ccccc2)C1 (stereo not drawn),-11.6% (inactive),
Cc1ccc(Cn2c(C)c(C(=O)NCc3ccccc3C(F)(F)F)sc2=O)cc1,2.27% (inactive),
CCCCNC(=O)OC1CC2CC1[C@H]1CCCCN1C2=O (stereo partly drawn),11.3% (inactive),
CCC(=O)NCc1cc(-c2nn(C)c(=O)c3ccccc23)ccc1OC,7.47% (inactive),
Cc1ccc2nc(-c3cccnc3)c(NC3CCCC3)n2c1,1.6% (inactive),
COc1ccc(S(=O)(=O)NC(=O)C2(C)CCN2C(=O)COc2ccc(Cl)cc2)cc1 (stereo not drawn),15.6% (inactive),
O=C(COC(=O)Cc1ccc(Cl)cc1Cl)NCc1ccco1,0.36% (inactive),
COc1ccc(OCC(O)CN(C)C(=O)C(C)Oc2ccccc2)cc1 (stereo not drawn),-4.49% (inactive),
COC(=O)c1ccc2nc(-c3ccc(F)cc3)c(Cc3ccc(C)cc3)n2c1,1.66% (inactive),
O=C(CNC(=O)N1CC(=O)Nc2ccccc21)Nc1ccc(Br)cc1F,2.75% (inactive),
COc1ccc(C(=O)C2CCCN(Cc3cccn3-c3ccccn3)C2)c(C)c1 (stereo not drawn),,8.2 µM (active)
COc1ccc2oc(=O)cc(-c3cc4ccccc4o3)c2c1,-5.9% (inactive),
O=C1C=C(c2ccc(Cl)cc2)C(=O)N1Nc1ccccc1,,23.1 µM (active)
C/C(=N\NC(=O)c1ccoc1C)c1ccccc1O,,3.26 µM (active)
O=C(CCCN1CCc2[nH]c3ccc(F)cc3c2C1)c1ccc(F)cc1,,18.4 µM (active)
OC[C@@H]1CN(Cc2ccc(Cl)cc2)C[C@H](n2cnc3c(NCc4ccncc4)ncnc32)O1,-7.01% (inactive),
CC1(C)CC(=O)C=C(c2ccc(COC(=O)c3cc(F)cc(F)c3)cc2)C1=O,-18.3% (inactive),
COc1cccc(CN(C)CC(=O)Nc2ccccc2C(=O)Nc2ccccc2)c1,-2.36% (inactive),

SMILES,"activity, negative = less viability",Potency
CCc1nc2ccc(C(=O)NC3CCN(Cc4ccccc4)CC3)cn2c1N(CC)CCOC,3% (inactive),
CC(NC(=O)c1ccccc1)C(=O)Nc1ccccc1 (stereo not drawn),7.26% (inactive),
O=C1NC[C@@H](CCCCN2CCN(CCc3ccc(O)cc3)C(=O)C2=O)N(CC2CCCCC2)C1=O,2.04% (inactive),
CC(C)N1C(=O)c2ccccc2NC(=O)C1C(=O)NCc1cccs1 (stereo not drawn),5.09% (inactive),
CCc1cc(-c2nnn(CCC3COCCO3)c2CC)ccc1-c1cn(Cc2ccc3ccccc3c2)nn1 (stereo not drawn),-13.9% (inactive),
COC(=O)c1ccc2c(c1)S(=O)(=O)NC2C (stereo not drawn),16.3% (inactive),
CCCCCNC(=O)C(c1ccc(OC)cc1)n1c(=O)c(-c2ccccc2)nc2ccccc21 (stereo not drawn),-20.5% (inactive),
CC1Cc2[nH][nH]c(=O)c2C(C2CC2)O1 (stereo not drawn),2.88% (inactive),
O=C1c2ccccc2-c2ccccc2NC1O (stereo not drawn),4.51% (inactive),
COc1cccc(C(NC(C)=O)c2nc(-c3ccccc3OC)cs2)c1 (stereo not drawn),-1.79% (inactive),
O=c1c2ccccc2ncn1/N=C/c1ccccc1,3.2% (inactive),
Cc1ccc(OS(=O)Nc2cccc3nccnc23)cc1 (stereo not drawn),,11.2 µM (active)
Cc1ccccc1NC(=O)NCC1CCN(Cc2cccc(Cl)c2)CC1,-6.74% (inactive),
COc1cccc(-n2c(SCC(=O)c3c[nH]c4ccccc34)nc3ccccc3c2=O)c1,-16.3% (inactive),
O=C(Nc1ccccc1)c1nnsc1S(=O)(=O)c1ccc(Cl)cc1,,20.6 µM (active)
C=C1C(=O)OC2C1CCC(C)=CCCC1(C)OC21 (stereo not drawn),,16.4 µM (active)
CC(=O)Nc1ccc(NC(=O)COC(=O)c2ccccc2C(=O)c2ccccc2)cc1,-6.07% (inactive),
Cc1cccc(N(CC(=O)N2CCCC2)S(C)(=O)=O)c1C,9.09% (inactive),
O=[N+]([O-])c1c(NCCO)cc(Sc2nc3ccccc3s2)c2nonc12,,5.62 µM (active)
COc1ccc(C(O)C(O)(C(=O)OC(C)C)c2ccc(C)cc2)cc1 (stereo not drawn),6.51% (inactive),
COc1ccc(C2Nc3ccc(NC(=O)COC(C)=O)cc3C(=O)N2Cc2ccccc2)cc1COc1ccc(NC(C)=O)cc1 (stereo not drawn),-28.8% (inactive),
CC1(C(=O)NS(=O)(=O)c2ccccc2Cl)CCN1C(=O)c1cccc(F)c1 (stereo not drawn),16.3% (inactive),
CCN(Cc1ccncc1)C(=S)Nc1ccccc1C,13.2% (inactive),
Cc1c(C(=O)NCC2CC2)sc(=O)n1Cc1cccc(F)c1,11% (inactive),
Cc1cccc(C)c1Cn1c(C)c(C(=O)NCc2cccc(Cl)c2)sc1=O,-9.39% (inactive),
C[C@@H]1CN([C@H](C)CO)C(=O)CCCn2cc(nn2)CO[C@H]1CN(C)S(=O)(=O)c1ccc(Oc2ccccc2)nc1,9.83% (inactive),

SMILES,"activity, negative = less viability",Potency
COc1cccc(CNc2nc(NCc3cccs3)nc3ccsc23)c1,,18.4 µM (active)
COCCCNC(=O)Cn1cc(/C=C(\C#N)C(=O)N2CCN(c3ccccc3)CC2)c2ccccc21,0.984% (inactive),
COC(=O)c1ccc(C2CC(=O)Nc3cc(OC)c(OC)cc32)cc1 (stereo not drawn),1.74% (inactive),
Cc1cc(Br)cn2c(Cc3ccccc3C(F)(F)F)c(C3CCCCC3)nc12,22.8% (inactive),
COc1ccc(-c2csc(Nc3cccc(C)n3)n2)cc1OC,1.13% (inactive),
CC1(C)CC(N2CCN(C(c3ccccc3)c3ccccc3)CC2)=CC(=[N+]2CCCCC2)C1,,2.06 µM (active)
CC(=O)c1cc(CN2CCC(C(=O)Nc3cccc(-c4cscn4)c3)CC2)cs1,-13.4% (inactive),
Cc1sc2ccccc2c1CNC[C@H]1O[C@@H](n2ccc(=O)[nH]c2=O)[C@H](O)[C@@H]1O,21.8% (inactive),
CN(Cc1ccccc1)C(=O)CCC1CCN(C(=O)c2ccco2)CC1,1.67% (inactive),
O=c1cc(-c2ccccc2)[nH]c2cc(F)ccc12,,2.59 µM (active)
CCCS(=O)(=O)NC(=O)C1(C)CCCN(C(=O)c2ccnc(Cl)c2)C1 (stereo not drawn),22.2% (inactive),
CC(C)(C)CC(=O)Nc1nnc(SCC(=O)NCc2cccs2)s1,-2.03% (inactive),
O=C(Nc1ccccc1Cl)/C(Cl)=C(\Cl)S(=O)c1ccccc1 (stereo not drawn),,20.6 µM (active)
Cc1nc(N=C(N)N)nc2c(C)cccc12,,10.3 µM (active)
CCc1ccccc1NC(=O)CSc1nnc([C@@H](NC(=O)OC(C)(C)C)C(C)CC)o1 (stereo partly drawn),2.65% (inactive),
COC(=O)Cc1ccc(OC2(C)CCN(Cc3ccc4c(c3)OCCO4)C2)cc1 (stereo not drawn),-12% (inactive),
CCOC(=O)/C(=N\Nc1cc(Cl)ccc1Cl)N1CCN(C)CC1,,16.4 µM (active)
CN(C)CCOc1ccc(Cl)cc1C(C)(C)C,-6.35% (inactive),
COc1ccc(NS(=O)(=O)c2ccc(N3CCOCC3)c(NC(=O)/C=C/C(=O)O)c2)cc1,10.2% (inactive),
COCCOC(=O)c1[nH]c2c(c1C)C(=O)CC(c1ccc(OC)cc1)C2 (stereo not drawn),-0.0734% (inactive),
O=C(NC1CCCC1)C1c2ccccc2OCC(=O)N1Cc1ccccc1 (stereo not drawn),16.2% (inactive),
CC(=O)Nc1cc(-c2ccc(N3CCN(C)CC3)cc2)cn2c(-c3cccc(C(=O)N(C)C)c3)cnc12,22.9% (inactive),
COc1ccc2nc(/N=C(\N)NC(=O)Nc3ccccc3)nc(C)c2c1,-18.5% (inactive),
O=C(OC1CC2CC1[C@H]1CCCCN1C2=O)N1CCOCC1 (stereo partly drawn),16% (inactive),
COc1ccccc1N1CCN(C(=O)c2ccc(Cl)c(S(=O)(=O)N3CCCC3)c2)CC1,-8.72% (inactive),
CCCCCCCCCCOC(=O)Cn1c(COc2ccc(C)cc2)[n+](C)c2ccccc21,,18.4 µM (active)

SMILES,"activity, negative = less viability",Potency
Cn1nc(N)c2ncc(C(Cl)(Cl)Cl)nc21,-11.6% (inactive),
Cc1cccc(C=CC(=O)c2ccc(Cl)cc2)c1,,inactive
Cc1ccccc1Cn1c(C)c(C(=O)NCc2cccc(C(F)(F)F)c2)sc1=O,4.34% (inactive),
CN(C)CCNC(=O)c1cccc(-c2cnc3c(NC=O)cc(-c4cccc(C(F)(F)F)c4)cn23)c1,,20.6 µM (active)
COc1ccccc1NC(=O)[C@H](COCc1ccccc1)NC(=O)OC(C)(C)C,6.66% (inactive),
CC1(C)C2CCC1(C)C(OC(=O)c1ccc(O)cc1)C2 (stereo not drawn),17.4% (inactive),
O=c1c([N+](=O)[O-])cccn1Cc1ccc(F)cc1Cl,,14.6 µM (active)
O=C(NC1CCCC1)C1CCN(C(=O)Nc2cccc(Cl)c2)CC1,3.08% (inactive),
O=C(NC(=S)NC1CCCCC1)c1ccc(Cl)cc1,-10.4% (inactive),
CCOC(=O)C1=CCC(c2ccc(F)cc2)N(S(=O)(=O)c2ccc(C)cc2)C1 (stereo not drawn),-28.5% (inactive),
Cc1nc2c(OCc3ccc(Cl)cc3Cl)cccn2c1N(C)CC1CC1,,13 µM (active)
COc1ccc(CC2c3cc(OC)c(OC)cc3CC[N+]2(C)CCC(=O)OCCCCCOC(=O)CC[N+]2(C)CCc3cc(OC)c(OC)cc3C2Cc2ccc(OC)c(OC)c2)cc1OC (stereo not drawn),,18.4 µM (active)
CC(C)c1cc(C(=O)NC2CCCCCC2)c2ccccc2n1,-7.58% (inactive),
C[C@@H]1CN([C@@H](C)CO)C(=O)c2cc(Br)cnc2O[C@H]1CN(C)Cc1ccc(-c2ccccc2)cc1,-28% (inactive),
O=S1(=O)CC(N2CCN(CCO)CC2)CN1C1CCCC1 (stereo not drawn),25.1% (inactive),
CCC(=O)N1CCCC1(C)C(=O)Nc1ccc2c(c1)CCN2C(C)=O (stereo not drawn),27.2% (inactive),
COc1ccc(CN2C(=O)C(CC(=O)NCc3cccc4ccccc34)CC(C(=O)N3CCOCC3)=C2C)cc1 (stereo not drawn),-1.78% (inactive),
Cc1cc(C)c(NC(=O)C[N+](C)(C)CC(O)COc2cccc3ccccc23)c(C)c1 (stereo not drawn),,18.4 µM (active)
O=C(Nc1ccc(Cl)cc1)Nc1nnc(/C=C/c2ccccc2)s1,-3.6% (inactive),
Cc1cccc(C)c1NC(=O)C(c1cccc(F)c1)N1CCN(C)CC1 (stereo not drawn),5.7% (inactive),
C/C(=N\Nc1ccc(Cl)nn1)c1ccccc1O,,0.731 µM (active)
CCCCCCCCn1c2c(c(=N)c3c1CCC3)CCCC2,,16.4 µM (active)
O=C(NCc1ccc(Cl)cc1)C1CCN(S(=O)(=O)c2cccs2)CC1,0.206% (inactive),
O=C(NCc1ccccc1)c1ccc(S(=O)(=O)Nc2cccc(C(F)(F)F)c2)cc1,-25.6% (inactive),
COc1cc(/C=N/NC(=O)c2cc(-c3ccccc3C)nc3ccccc23)cc(OC)c1O,-6.84% (inactive),
